Test results published in PubChem BioAssay (Tox21).
Results filed as inconclusive are left out. A call without a number means that no potency is given here. The source made the active and inactive calls. Unless noted, the call rests on the fitted dose curve; in most records, active means well fitted curve in the direction sought with a large enough effect in the repeat runs; inconclusive means weak or mixed curves; inactive means no such curve, though single readings can be large; an effect the other way counts as inactive or inconclusive.

Legend:
[1] = molecular target: Aryl hydrocarbon receptor (Homo sapiens) (UniProt P35869); assay: qHTS assay to identify small molecule that activate the aryl hydrocarbon receptor (AhR) signaling pathway (AID 743085); further: nearly all actives have a fitted effect of over 15% in size; further: potency means the concentration at half of the fitted maximal effect;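 on activation: HG2L7.5c1 human HepG2 liver cells with stably integrated DRE-driven firefly reporter; series mostly up to about 70 µM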
Outline: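 HepG2 cells (HG2L7.5c1) stably carrying a firefly luciferase reporter driven by 20 dioxin responsive elements were exposed to compound for 24 h at 37C after a 5 h settling period; luminescence rise (ONE-Glo) indicated activation.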

[2] = qHTS assay to identify small molecule antagonists of the peroxisome proliferator-activated receptor gamma (PPARg) signaling pathway - cell viability counter screen (AID 743194); further: nearly all actives have a fitted effect of over 55% in size
Outline: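 Cytotoxicity counter screen in PPARg-bla HEK293H cells, same wells as reporter assay. Compounds plus 50 nM rosiglitazone (final) for 17 h at 37 C, then viability read by CellTiter-Glo luminescence.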

[3] = qHTS assay for small molecule agonists of the antioxidant response element (ARE) signaling pathway (AID 743202; active means well fitted activation curve with a large enough effect in the signal ratio in the repeat runs, not every such curve was filed as active; the % refers to the signal ratio; further: potency means the concentration at half of the fitted maximal effect)
Outline: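 HepG2 ARE-bla reporter line, 2,000 cells/well; 5 h preincubation 37 C/5% CO2; compound (DMSO) 16 h 37 C; B/G FRET substrate 2 h RT; fluorescence intensity.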

[4] = qHTS assay for small molecule agonists of the antioxidant response element (ARE) signaling pathway - cell viability counter screen (AID 743203; calls by dose curve; further: nearly all actives have a fitted effect of over 55% in size; further: potency means the concentration at half of the fitted maximal effect)
Outline: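 Luminescence read-out (CellTiter-Glo, 30 min at room temperature) measured cell viability in the same wells as the ARE beta-lactamase reporter. HepG2 ARE-bla cells were treated with compounds for 16 hrs at 37C/5% CO2.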

[5] = qHTS assay for small molecule activators of the heat shock response signaling pathway - cell viability counter screen (AID 743209); further: nearly all actives have a fitted effect of over 50% in size; further: potency means the concentration at half of the fitted maximal effect
Outline: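 HSE-bla HeLa; 1500 cells/well; overnight 37 C, 5% CO2; compound 5 h 37 C; LiveBLAzer B/G substrate 2.5 h RT; CellTiter-Glo 30 min RT; luminescence.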

[6] = qHTS assay for small molecule activators of the heat shock response signaling pathway (AID 743210; active means well fitted activation curve with a large enough effect in the signal ratio in the repeat runs, with a control signal flat, not every such curve was filed as active; the % refers to the signal ratio;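 further: HeLa cells with beta-lactamase reporter driven by heat shock elements; series mostly up to about 63 µM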)
Outline: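 Beta-lactamase reporter read-out: FRET substrate fluorescence after 2.5 h at RT, following 5 h compound treatment at 37 C of HeLa cells carrying HSE-driven bla reporter; quantitative HTS format.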

[7] = qHTS assay to identify small molecule agonists of the peroxisome proliferator-activated receptor delta (PPARd) signaling pathway - cell viability counter screen (AID 743211); further: nearly all actives have a fitted effect of over 55% in size; further: potency means the concentration at half of the fitted maximal effect
Outline: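 PPARd-bla HEK293H cells (UAS-beta-lactamase reporter) were treated with compounds for 17 h at 37 C. Viability was then read in the same wells by CellTiter-Glo luminescence after 30 min at room temperature.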

[8] = molecular target: Peroxisome proliferator-activated receptor delta (Homo sapiens) (UniProt Q03181); assay: qHTS assay to identify small molecule agonists of the peroxisome proliferator-activated receptor delta (PPARd) signaling pathway (AID 743212; calls by dose curve)
Outline: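 Read-out: beta-lactamase FRET fluorescence after 2 h room-temperature incubation with LiveBLAzer B/G substrate. Cells were HEK293H carrying a UAS-bla reporter for PPARd, treated at 37 C with DMSO-dissolved compounds.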

[9] = qHTS assay to identify small molecule antagonists of the peroxisome proliferator-activated receptor delta (PPARd) signaling pathway - cell viability counter screen (AID 743213); further: nearly all actives have a fitted effect of over 50% in size; further: potency means the concentration at half of the fitted maximal effect
Outline: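 PPARd-bla HEK293H cells were treated with compounds plus agonist L165041 (300 nM final) for 17 h at 37 C. Viability was then read in the same wells by CellTiter-Glo luminescence after 30 min at room temperature.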

[10] = molecular target: Peroxisome proliferator-activated receptor delta (Homo sapiens) (UniProt Q03181); assay: qHTS assay to identify small molecule antagonists of the peroxisome proliferator-activated receptor delta (PPARd) signaling pathway (AID 743215; active means well fitted inhibition curve with a large enough effect in the signal ratio in the repeat runs, not every such curve was filed as active; the % refers to the signal ratio;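 further: cells stimulated with agonist L165041 at 300 nM final during compound exposure; series mostly up to about 62 µM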)
Outline: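 HEK293H GeneBLAzer PPARd UAS-bla reporter cells; cpd + L165041 300 nM final, 17 h 37 C; LiveBLAzer B/G FRET substrate 2 h RT; fluorescence intensity read-out. Antagonist mode.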

[11] = qHTS assay to identify small molecule agonists of the farnesoid-X-receptor (FXR) signaling pathway - cell viability counter screen (AID 743218); further: nearly all actives have a fitted effect of over 45% in size; further: potency means the concentration at half of the fitted maximal effect
Outline: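 Luminescence from CellTiter-Glo, read after 30 min at RT, reports viability of GeneBLAzer FXR-UAS-bla HEK 293T cells treated 16 h with compounds in the wells used for the beta-lactamase reporter.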

[12] = qHTS assay to identify small molecule antagonists of the farnesoid-X-receptor (FXR) signaling pathway - cell viability counter screen (AID 743221; active means well fitted cell-killing curve with a large enough effect in the repeat runs, not every such curve was filed as active; further: nearly all actives have a fitted effect of over 50% in size; further: potency means the concentration at half of the fitted maximal effect)
Outline: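 FXR-UAS-bla HEK 293T cells were treated with test compounds plus chenodeoxycholic acid (50 uM final) for 16 h at 37 C. Cell viability in the same wells was then read as CellTiter-Glo luminescence after 30 min at room temperature.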

[13] = molecular target: Vitamin D3 receptor (Homo sapiens) (UniProt P11473); assay: qHTS assay to identify small molecule agonists of the vitamin D receptor (VDR) signaling pathway (AID 743222; calls by dose curve)
Outline: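 Beta-lactamase reporter readout (LiveBLAzer B/G FRET, 2 h RT) in VDR-bla cells after 16 h compound treatment at 37C, 5% CO2; cells pre-incubated 4 h before pin transfer of DMSO solutions.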

[14] = molecular target: Vitamin D3 receptor (Homo sapiens) (UniProt P11473); assay: qHTS assay to identify small molecule antagonists of the vitamin D receptor (VDR) signaling pathway (AID 743223; active means well fitted inhibition curve with a large enough effect in the signal ratio in the repeat runs, not every such curve was filed as active; the % refers to the signal ratio)
Outline: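 VDR-bla cells were plated, incubated 4 h at 37C, then given compound and 1alpha,25-dihydroxyvitamin D3 (3 nM final). After 16 h at 37C, LiveBLAzer B/G FRET substrate was added for 2 h at room temperature and fluorescence read.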

[15] = qHTS assay to identify small molecule agonists of the vitamin D receptor (VDR) signaling pathway - cell viability counter screen (AID 743224); further: series mostly up to about 63 µM; nearly all actives have a fitted effect of over 50% in size
Outline: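 Cytotoxicity counter screen: VDR-bla cells, 16 h compound exposure at 37C, 5% CO2; CellTiter-Glo luminescence, 30 min RT, same wells as bla read.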

[16] = molecular target: Peroxisome proliferator-activated receptor gamma (Homo sapiens) (UniProt P37231); assay: qHTS assay to identify small molecule agonists of the peroxisome proliferator-activated receptor gamma (PPARg) signaling pathway (AID 743094; active means well fitted activation curve with a large enough effect in the signal ratio in the repeat runs, not every such curve was filed as active; the % refers to the signal ratio)
Outline: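 HEK293H PPARg-bla cells, 5 h settle at 37C/5% CO2; compound (DMSO) 17 h, 37C; B/G FRET substrate 1 h RT; fluorescence intensity read-out. qHTS format.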

[17] = molecular target: Peroxisome proliferator-activated receptor gamma (Homo sapiens) (UniProt P37231); assay: qHTS assay to identify small molecule antagonists of the peroxisome proliferator-activated receptor gamma (PPARg) signaling pathway (AID 743191; calls by dose curve; further: series mostly up to about 63 µM; nearly all actives have a fitted effect of over 30% in size)
Outline: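 GeneBLAzer PPARg UAS-bla HEK293H cells, 5 h post-plating, exposed to compounds 17 h at 37C. LiveBLAzer B/G FRET substrate added for 1 h at room temperature; beta-lactamase reporter read by fluorescence intensity.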

[18] = molecular target: Bile acid receptor (Homo sapiens) (UniProt Q96RI1); assay: qHTS assay to identify small molecule antagonists of the farnesoid-X-receptor (FXR) signaling pathway (AID 743217; active means well fitted inhibition curve with a large enough effect in the signal ratio in the repeat runs, not every such curve was filed as active; the % refers to the signal ratio)
Outline: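 Read-out: beta-lactamase FRET fluorescence (LiveBLAzer B/G substrate, 2 h, room temperature) in GeneBLAzer FXR-UAS-bla HEK 293T cells. Compounds were co-dosed with 50 uM chenodeoxycholic acid (final) and incubated 16 h at 37 °C.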

[19] = molecular target: Bile acid receptor (Homo sapiens) (UniProt Q96RI1); assay: qHTS assay to identify small molecule agonists of the farnesoid-X-receptor (FXR) signaling pathway (AID 743220; active means well fitted activation curve with a large enough effect in the signal ratio in the repeat runs, not every such curve was filed as active; the % refers to the signal ratio)
Outline: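 FXR-UAS-bla HEK 293T cells carrying a UAS-driven beta-lactamase reporter were plated for 5 h at 37C/5% CO2, then exposed to DMSO-dissolved Tox21 10K compounds for 16 h at 37C. A LiveBLAzer B/G FRET substrate was loaded for 2 h at room temperature before fluorescence reading.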

[20] = qHTS assay to identify small molecule that activate the aryl hydrocarbon receptor (AhR) signaling pathway - cell viability counter screen (AID 743086);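 further: HepG2 liver cells carrying the AhR DRE luciferase reporter; series mostly up to about 70 µM; nearly all actives have a fitted effect of over 45% in size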
Outline: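 HepG2-AhR-luc (HG2L7.5c1) cells, 4000/well, treated 24 h at 37 C with compound; viability measured as CellTiter-Fluor fluorescence after 30 min in the same wells as the luciferase read.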

Sequence of Peroxisome proliferator-activated receptor gamma (Homo sapiens) (P37231 whole entry, looked up): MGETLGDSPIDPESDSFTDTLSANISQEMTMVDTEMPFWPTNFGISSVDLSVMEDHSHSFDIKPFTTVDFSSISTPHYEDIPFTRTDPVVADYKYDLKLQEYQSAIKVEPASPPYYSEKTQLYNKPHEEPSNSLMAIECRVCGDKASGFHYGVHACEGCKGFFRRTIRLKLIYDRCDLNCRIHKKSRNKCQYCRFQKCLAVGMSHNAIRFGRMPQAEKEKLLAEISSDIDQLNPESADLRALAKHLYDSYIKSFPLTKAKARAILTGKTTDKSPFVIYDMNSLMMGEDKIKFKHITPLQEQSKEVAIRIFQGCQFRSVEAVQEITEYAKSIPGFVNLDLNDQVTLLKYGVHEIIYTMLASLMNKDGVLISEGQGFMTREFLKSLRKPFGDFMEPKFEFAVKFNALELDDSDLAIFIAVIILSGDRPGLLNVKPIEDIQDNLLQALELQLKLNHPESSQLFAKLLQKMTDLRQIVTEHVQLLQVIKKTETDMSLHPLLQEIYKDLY
Sequence of Peroxisome proliferator-activated receptor delta (Homo sapiens) (Q03181 whole entry, looked up): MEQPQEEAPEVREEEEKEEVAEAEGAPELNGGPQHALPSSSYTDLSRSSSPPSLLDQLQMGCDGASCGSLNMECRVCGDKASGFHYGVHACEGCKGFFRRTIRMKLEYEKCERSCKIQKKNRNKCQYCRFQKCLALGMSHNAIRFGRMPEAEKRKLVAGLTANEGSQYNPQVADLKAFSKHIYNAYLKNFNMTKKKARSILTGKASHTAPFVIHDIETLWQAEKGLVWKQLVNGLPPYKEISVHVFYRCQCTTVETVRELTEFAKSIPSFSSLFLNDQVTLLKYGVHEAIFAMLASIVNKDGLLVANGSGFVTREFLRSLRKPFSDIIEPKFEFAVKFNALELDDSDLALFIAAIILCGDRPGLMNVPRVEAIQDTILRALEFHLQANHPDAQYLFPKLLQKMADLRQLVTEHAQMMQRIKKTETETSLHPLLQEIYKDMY
Sequence of Vitamin D3 receptor (Homo sapiens) (P11473 whole entry, looked up): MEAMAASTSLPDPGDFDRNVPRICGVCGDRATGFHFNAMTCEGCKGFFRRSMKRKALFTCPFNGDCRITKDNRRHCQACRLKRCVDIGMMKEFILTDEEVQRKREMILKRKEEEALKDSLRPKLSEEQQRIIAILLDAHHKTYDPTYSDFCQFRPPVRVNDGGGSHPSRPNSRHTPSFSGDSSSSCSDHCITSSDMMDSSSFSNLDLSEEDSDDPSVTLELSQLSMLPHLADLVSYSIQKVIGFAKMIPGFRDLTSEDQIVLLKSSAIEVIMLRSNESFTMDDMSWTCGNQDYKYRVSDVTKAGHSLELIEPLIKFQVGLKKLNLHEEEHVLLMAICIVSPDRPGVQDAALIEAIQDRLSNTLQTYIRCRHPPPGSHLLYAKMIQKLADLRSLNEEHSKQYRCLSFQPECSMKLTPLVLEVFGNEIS
Sequence of Bile acid receptor (Homo sapiens) (Q96RI1 whole entry, looked up): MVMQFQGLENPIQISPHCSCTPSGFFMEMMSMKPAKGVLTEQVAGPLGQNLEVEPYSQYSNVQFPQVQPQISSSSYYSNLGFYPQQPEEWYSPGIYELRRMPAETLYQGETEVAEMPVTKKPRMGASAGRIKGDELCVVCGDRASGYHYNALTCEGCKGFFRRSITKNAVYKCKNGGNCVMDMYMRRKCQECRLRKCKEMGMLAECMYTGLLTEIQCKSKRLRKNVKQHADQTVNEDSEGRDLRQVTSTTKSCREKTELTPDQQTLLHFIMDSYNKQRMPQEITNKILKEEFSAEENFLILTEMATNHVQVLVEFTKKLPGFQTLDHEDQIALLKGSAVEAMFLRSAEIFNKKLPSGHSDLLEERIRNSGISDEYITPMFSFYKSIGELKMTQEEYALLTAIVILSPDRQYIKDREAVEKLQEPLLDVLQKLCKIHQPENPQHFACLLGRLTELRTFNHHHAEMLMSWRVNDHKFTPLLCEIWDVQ
Sequence of Aryl hydrocarbon receptor (Homo sapiens) (P35869 whole entry, looked up): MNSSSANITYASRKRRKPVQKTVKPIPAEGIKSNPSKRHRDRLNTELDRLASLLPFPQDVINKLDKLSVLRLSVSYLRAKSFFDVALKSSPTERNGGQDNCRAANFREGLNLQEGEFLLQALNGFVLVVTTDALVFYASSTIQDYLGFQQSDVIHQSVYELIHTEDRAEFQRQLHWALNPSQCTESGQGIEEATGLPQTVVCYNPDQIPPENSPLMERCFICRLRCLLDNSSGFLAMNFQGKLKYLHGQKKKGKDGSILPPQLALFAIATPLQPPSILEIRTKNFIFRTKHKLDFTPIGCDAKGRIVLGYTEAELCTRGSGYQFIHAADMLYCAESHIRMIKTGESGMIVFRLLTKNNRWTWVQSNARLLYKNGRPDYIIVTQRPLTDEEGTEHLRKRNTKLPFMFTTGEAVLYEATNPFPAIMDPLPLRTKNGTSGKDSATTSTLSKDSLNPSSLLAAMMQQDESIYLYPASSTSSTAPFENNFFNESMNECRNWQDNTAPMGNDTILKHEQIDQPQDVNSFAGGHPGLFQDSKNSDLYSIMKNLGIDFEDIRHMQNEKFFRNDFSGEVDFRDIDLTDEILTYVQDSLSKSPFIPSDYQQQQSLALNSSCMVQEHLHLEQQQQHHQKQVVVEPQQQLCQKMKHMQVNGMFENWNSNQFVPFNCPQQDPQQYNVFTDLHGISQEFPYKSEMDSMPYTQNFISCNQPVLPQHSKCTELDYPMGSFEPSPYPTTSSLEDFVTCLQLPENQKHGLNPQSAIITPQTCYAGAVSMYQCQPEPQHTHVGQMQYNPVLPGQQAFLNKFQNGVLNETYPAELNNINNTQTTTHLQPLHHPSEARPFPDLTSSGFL

Structure (SMILES)	Potency [1]	Potency [2]	Potency [3]	Potency [4]	Potency [5]	Potency [6]	Potency [7]	outcome [8]	Potency [9]	Potency [10]	Potency [11]	Potency [12]	outcome [13]	outcome [14]	Potency [15]	outcome [16]	Potency [17]	outcome [18]	Potency [19]	Potency [20]
CC(=O)OC(C)C[N+](C)(C)C (configuration not stated)	inactive	inactive	inactive	inactive	inactive	inactive	inactive	inactive	inactive	inactive	inactive	inactive	inactive	inactive	inactive					
CCCCCCCCCCCCCOS(=O)(=O)O	inactive	inactive		61.1 µM (active)	inactive											inactive				
CC[C@H]1OC(=O)[C@H](C)[C@@H](O[C@H]2C[C@@](C)(OC)[C@@H](O)[C@H](C)O2)[C@H](C)[C@@H](O[C@@H]2O[C@H](C)C[C@H](N(C)C)[C@H]2O)[C@](C)(O)C[C@@H](C)C(=O)[C@H](C)[C@@H](O)[C@]1(C)O	inactive	inactive	inactive			inactive	inactive				inactive	inactive	inactive	inactive	inactive	inactive				
Cc1c(C2(c3cc(Br)c(O)c(Br)c3C)OS(=O)(=O)c3ccccc32)cc(Br)c(O)c1Br	inactive	inactive			inactive	inactive			inactive		16.9 µM (active)	16.9 µM (active)		inactive	inactive	inactive	inactive	inactive		
CC1CCC(C(C)CS)CC1S (configuration not stated)	inactive			15.4 µM (active)	38.9 µM (active)		inactive	inactive	inactive	inactive	inactive		inactive		inactive	inactive				
COC1CCC=CO1 (configuration not stated)	inactive	inactive	inactive	inactive	inactive	inactive		inactive	inactive	inactive	inactive	inactive			inactive	inactive				
COc1cc(S(=O)(=O)Nc2ccccc2)c(OC)cc1N	inactive	inactive			inactive	inactive		inactive		inactive	inactive		inactive		inactive	inactive	inactive	inactive	inactive	
Nc1ccn([C@H]2CS[C@@H](CO)O2)c(=O)n1	inactive			inactive	inactive	inactive	inactive				inactive									
CCCCCCCCCCCSCC(=O)O	inactive	inactive		inactive	49 µM (active)		15.5 µM (active)					inactive			inactive					
c1ccc(CNc2ncnc3c2ncn3C2CCCCO2)cc1 (configuration not stated)	8.63 µM (active)	inactive		inactive		inactive	inactive	inactive		inactive		inactive	inactive		inactive	inactive		inactive	inactive	
O=NN(CCCl)C(=O)NCCCl	inactive			inactive		inactive	inactive	inactive		inactive	inactive	inactive				inactive	inactive			
Nc1ccc(N=Nc2ccc(N)cc2)cc1	inactive		2.43 µM (active)	inactive	inactive	inactive	inactive	inactive		inactive	inactive		inactive	inactive	inactive	inactive				
COc1ccc(N)c([N+](=O)[O-])c1	inactive	inactive	inactive	inactive	inactive	inactive	inactive	inactive	inactive	inactive		inactive	inactive	inactive	inactive	inactive		inactive	inactive	
CN1CCCN(C(c2ccccc2)c2ccc(Cl)cc2)CC1 (configuration not stated)	inactive				inactive	inactive	21.1 µM (active)		26.6 µM (active)		29.8 µM (active)	26.6 µM (active)							inactive	
O=C1c2ccccc2C(=O)c2c(O)ccc(O)c21	7.7 µM (active)		2.73 µM (active)		inactive	inactive	inactive				inactive	inactive		inactive			inactive			
COC(=O)C1=C(C)NC(C)=C(C(=O)OC(C)(C)CN(C)CCC(c2ccccc2)c2ccccc2)C1c1cccc([N+](=O)[O-])c1 (configuration not stated)		inactive		inactive	inactive	inactive		inactive	inactive	inactive	inactive		inactive	inactive		inactive				
SCCc1cnccn1		inactive		inactive							inactive				inactive		inactive			
O=[N+]([O-])c1ccc2ncccc2c1		inactive	inactive	inactive	inactive	inactive		inactive	inactive	inactive			inactive	inactive	inactive	inactive		inactive		
Oc1cccc2[nH]ccc12		inactive		inactive	inactive	inactive	inactive	inactive	inactive	inactive	inactive	inactive	inactive		inactive		inactive	inactive		
Oc1ccc2c(c1)Cc1ccccc1-2		inactive	34.4 µM (active)	inactive	inactive	inactive			inactive	inactive	inactive	inactive		inactive		inactive				
CC(=O)N[C@@H](Cc1ccc(O)cc1)C(=O)O		inactive	inactive	inactive	inactive	inactive	inactive	inactive	inactive	inactive	inactive	inactive	inactive	inactive	inactive					inactive
